Measurements as given in PubChem BioAssay AID1159580 (chemical genetic matrix, 2015).
About 2,000 (36%) of roughly 5,500 compounds were called active. Roughly 18% stayed inconclusive and do not appear here. Some of the results follow. A number with no mark means an inactive call. Rule as the data show it: active = normalized growth mostly below about 0.91 (no sharp cut-off); inconclusive = no clear call, values can overlap the other calls; inactive = mostly above about 0.92.

Assay: chemical genetic growth profiling, strain panel (AID 1159580);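 also: tested at 20 µM; growth read once vehicle control cultures reached saturation at 30 °C; 1 = growth at the plate median or of vehicle wells; lower values mean less growth of the strain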
Conditions: growth OD

For `O=S(=O)(O)CCS`, the normalized growth (S. cerevisiae deletion strains, locus YKL009W, strain mrt4, hits give low values) was 1.02, the normalized growth (S. cerevisiae deletion strains, locus YKL068W, hits give low values) was 0.993 and the normalized growth (S. cerevisiae deletion strains, locus YKL085W, strain MDH1 (second series), hits give low values) was 0.99. For the same compound, the normalized growth (S. cerevisiae deletion strains, locus YKL085W, strain MDH1, hits give low values) was 0.99, the normalized growth (S. cerevisiae deletion strains, locus YKL160W, strain elf1, hits give low values) was 0.941 and the normalized growth (S. cerevisiae deletion strains, locus YKL190W, strain CNB1, hits give low values) was 1.01. For the same compound, the normalized growth (S. cerevisiae deletion strains, locus YKR001C, strain vps1, hits give low values) was 1.02, the normalized growth (S. cerevisiae deletion strains, locus YKR026C, strain gcn3, hits give low values) was 0.996 and the normalized growth (S. cerevisiae deletion strains, locus YKR091W, strain srl3, hits give low values) was 0.98. The normalized growth (S. cerevisiae deletion strains, locus YLL001W, strain dnm1, hits give low values) was 1, the normalized growth (S. cerevisiae deletion strains, locus YLL026W, hits give low values) was 1.01 and the normalized growth (S. cerevisiae deletion strains, locus YLL041C, strain sdh2, hits give low values) was 1. It also gave a normalized growth (S. cerevisiae deletion strains, locus YLR027C, strain aat2, hits give low values) of 0.997, a normalized growth (S. cerevisiae deletion strains, locus YLR039C, strain RIC1, hits give low values) of 1.03 and a normalized growth (S. cerevisiae deletion strains, locus YLR058C, strain SHM2, hits give low values) of 1.02. It also gave a normalized growth (S. cerevisiae deletion strains, locus YLR102C, strain apc9, hits give low values) of 0.992, a normalized growth (S. cerevisiae deletion strains, locus YLR113W, strain HOG1, hits give low values) of 0.956 and a normalized growth (S. cerevisiae deletion strains, locus YLR221C, strain rsa3, hits give low values) of 1.03. It also gave a normalized growth (S. cerevisiae deletion strains, locus YLR258W, strain gsy2, hits give low values) of 1, a normalized growth (S. cerevisiae deletion strains, locus YLR262C, strain YPT6 (second series), hits give low values) of 1.01 and a normalized growth (S. cerevisiae deletion strains, locus YLR262C, strain YPT6, hits give low values) of 1.05. The normalized growth (S. cerevisiae deletion strains, locus YLR268W, strain sec22, hits give low values) was 0.993, the normalized growth (S. cerevisiae deletion strains, locus YLR320W, strain mms22, hits give low values) was 0.979 and the normalized growth (S. cerevisiae deletion strains, locus YLR330W, strain CHS5, hits give low values) was 1.02. The normalized growth (S. cerevisiae deletion strains, locus YLR342W, strain FKS1 (second series), hits give low values) was 0.989, the normalized growth (S. cerevisiae deletion strains, locus YLR342W, strain FKS1, hits give low values) was 0.965 and the normalized growth (S. cerevisiae deletion strains, locus YLR357W, strain rsc2, hits give low values) was 0.912. The normalized growth (S. cerevisiae deletion strains, locus YLR370C, strain arc18, hits give low values) was 0.98, the normalized growth (S. cerevisiae deletion strains, locus YLR371W, strain rom2, hits give low values) was 0.996 and the normalized growth (S. cerevisiae deletion strains, locus YLR384C, strain iki3, hits give low values) was 0.97. For the same compound, the normalized growth (S. cerevisiae deletion strains, locus YLR418C, strain cdc73, hits give low values) was 0.976, the normalized growth (S. cerevisiae deletion strains, locus YML016C, strain PPZ1, hits give low values) was 1.01 and the normalized growth (S. cerevisiae deletion strains, locus YML032C, strain rad52, hits give low values) was 0.992. The normalized growth (S. cerevisiae deletion strains, locus YML120C, strain ndi1, hits give low values) was 0.993, the normalized growth (S. cerevisiae deletion strains, locus YML124C, strain tub3, hits give low values) was 0.994 and the normalized growth (S. cerevisiae deletion strains, locus YMR058W, strain fet3, hits give low values) was 1.01. The normalized growth (S. cerevisiae deletion strains, locus YMR078C, strain ctf18, hits give low values) was 0.991, the normalized growth (S. cerevisiae deletion strains, locus YMR125W, strain sto1, hits give low values) was 0.961 and the normalized growth (S. cerevisiae deletion strains, locus YMR129W, hits give low values) was 0.988. For the same compound, the normalized growth (S. cerevisiae deletion strains, locus YMR205C, strain PFK2, hits give low values) was 1.01, the normalized growth (S. cerevisiae deletion strains, locus YMR223W, strain ubp8, hits give low values) was 0.987 and the normalized growth (S. cerevisiae deletion strains, locus YMR231W, strain pep5, hits give low values) was 0.978. It also gave a normalized growth (S. cerevisiae deletion strains, locus YMR307W, strain GAS1, hits give low values) of 1, a normalized growth (S. cerevisiae deletion strains, locus YNL067W, strain RPL9B, hits give low values) of 1.03 and a normalized growth (S. cerevisiae deletion strains, locus YNL071W, strain lat1, hits give low values) of 0.996. It also gave a normalized growth (S. cerevisiae deletion strains, locus YNL153C, strain GIM3, hits give low values) of 1.04, a normalized growth (S. cerevisiae deletion strains, locus YNL183C, strain NPR1, hits give low values) of 0.933 and a normalized growth (S. cerevisiae deletion strains, locus YNL209W, strain ssb2, hits give low values) of 0.981. It also gave a normalized growth (S. cerevisiae deletion strains, locus YNL233W, strain BNI4, hits give low values) of 1.02, a normalized growth (S. cerevisiae deletion strains, locus YNL248C, strain rpa49, hits give low values) of 0.947 and a normalized growth (S. cerevisiae deletion strains, locus YNL250W, strain rad50, hits give low values) of 0.987. For the same compound, the normalized growth (S. cerevisiae deletion strains, locus YNL271C, strain bni1, hits give low values) was 0.981, the normalized growth (S. cerevisiae deletion strains, locus YNL298W, strain CLA4, hits give low values) was 0.982 and the normalized growth (S. cerevisiae deletion strains, locus YNL307C, strain MCK1, hits give low values) was 0.984. It also gave a normalized growth (S. cerevisiae deletion strains, locus YNL322C, strain KRE1 (second series), hits give low values) of 0.967, a normalized growth (S. cerevisiae deletion strains, locus YNL322C, strain KRE1, hits give low values) of 1.01 and a normalized growth (S. cerevisiae deletion strains, locus YNR049C, strain mso1, hits give low values) of 0.964. The normalized growth (S. cerevisiae deletion strains, locus YNR052C, strain pop2, hits give low values) was 0.995, the normalized growth (S. cerevisiae deletion strains, locus YOL006C, strain TOP1, hits give low values) was 1.07 and the normalized growth (S. cerevisiae deletion strains, locus YOL012C, strain htz1) was 1.22. It also gave a normalized growth (S. cerevisiae deletion strains, locus YOL147C, strain pex11, hits give low values) of 0.989, a normalized growth (S. cerevisiae deletion strains, locus YOR001W, strain rrp6, hits give low values) of 0.996 and a normalized growth (S. cerevisiae deletion strains, locus YOR061W, strain CKA2, hits give low values) of 1.02. The normalized growth (S. cerevisiae deletion strains, locus YOR069W, strain VPS5, hits give low values) was 1.01, the normalized growth (S. cerevisiae deletion strains, locus YOR070C, strain gyp1, hits give low values) was 0.988 and the normalized growth (S. cerevisiae deletion strains, locus YOR080W, strain dia2, hits give low values) was 0.964. The normalized growth (S. cerevisiae deletion strains, locus YOR083W, strain WHI5, hits give low values) was 0.888 (active), the normalized growth (S. cerevisiae deletion strains, locus YOR106W, strain vam3, hits give low values) was 0.982 and the normalized growth (S. cerevisiae deletion strains, locus YOR136W, strain idh2, hits give low values) was 0.994. It also gave a normalized growth (S. cerevisiae deletion strains, locus YOR144C, strain elg1, hits give low values) of 0.993, a normalized growth (S. cerevisiae deletion strains, locus YOR184W, strain ser1, hits give low values) of 0.983 and a normalized growth (S. cerevisiae deletion strains, locus YOR231W, strain MKK1, hits give low values) of 0.974. The normalized growth (S. cerevisiae deletion strains, locus YOR265W, strain rbl2, hits give low values) was 0.999, the normalized growth (S. cerevisiae deletion strains, locus YOR270C, strain vph1, hits give low values) was 0.939 and the normalized growth (S. cerevisiae deletion strains, locus YOR290C, strain snf2, hits give low values) was 0.974. The normalized growth (S. cerevisiae deletion strains, locus YOR316C, strain cot1, hits give low values) was 0.988, the normalized growth (S. cerevisiae deletion strains, locus YPL051W, strain arl3, hits give low values) was 0.991 and the normalized growth (S. cerevisiae deletion strains, locus YPL055C, strain LGE1, hits give low values) was 1.07. For the same compound, the normalized growth (S. cerevisiae deletion strains, locus YPL078C, strain atp4, hits give low values) was 0.969, the normalized growth (S. cerevisiae deletion strains, locus YPL106C, strain sse1, hits give low values) was 0.96 and the normalized growth (S. cerevisiae deletion strains, locus YPL240C, strain hsp82, hits give low values) was 0.994. The normalized growth (S. cerevisiae deletion strains, locus YPL241C, strain CIN2, hits give low values) was 1.01, the normalized growth (S. cerevisiae deletion strains, locus YPL256C, strain CLN2, hits give low values) was 0.997 and the normalized growth (S. cerevisiae deletion strains, locus YPR119W, strain clb2, hits give low values) was 0.99. The normalized growth (S. cerevisiae deletion strains, locus YPR141C, strain kar3, hits give low values) was 0.987, the normalized growth (S. cerevisiae deletion strains, locus YPR163C, strain tif3, hits give low values) was 0.99 and the normalized growth (S. cerevisiae deletion strains, locus YPR167C, strain met16, hits give low values) was 0.98. It also gave a normalized growth (S. cerevisiae deletion strains, strain wtn01, hits give low values) of 0.981 and a normalized growth (S. cerevisiae strains, strain wild type, hits give low values) of 1.01.
